From paper PMC7862700, “An all-to-all approach to the identification of sequence-specific readers for epigenetic DNA modifications on cytosine”

Tests used:
Test in all cases: DAPPL (digital affinity profiling via proximity ligation, sequencing); 10 mM Tris-HCl pH 7.5, 50 mM NaCl, 1 mM DTT, 4% glycerol, room temperature, 30 min; GST-TFs on glutathione beads, 16-mer random dsDNA library, 0.1% formaldehyde crosslink after washing; high values mean tight binding
Conditions in all cases: protein: recombinant; tags: N-terminal GST; dsDNA, one strand shown
ERF = molecular target: T1, ERF (Homo sapiens, UniProt P50548 1-548)
T1 sequence: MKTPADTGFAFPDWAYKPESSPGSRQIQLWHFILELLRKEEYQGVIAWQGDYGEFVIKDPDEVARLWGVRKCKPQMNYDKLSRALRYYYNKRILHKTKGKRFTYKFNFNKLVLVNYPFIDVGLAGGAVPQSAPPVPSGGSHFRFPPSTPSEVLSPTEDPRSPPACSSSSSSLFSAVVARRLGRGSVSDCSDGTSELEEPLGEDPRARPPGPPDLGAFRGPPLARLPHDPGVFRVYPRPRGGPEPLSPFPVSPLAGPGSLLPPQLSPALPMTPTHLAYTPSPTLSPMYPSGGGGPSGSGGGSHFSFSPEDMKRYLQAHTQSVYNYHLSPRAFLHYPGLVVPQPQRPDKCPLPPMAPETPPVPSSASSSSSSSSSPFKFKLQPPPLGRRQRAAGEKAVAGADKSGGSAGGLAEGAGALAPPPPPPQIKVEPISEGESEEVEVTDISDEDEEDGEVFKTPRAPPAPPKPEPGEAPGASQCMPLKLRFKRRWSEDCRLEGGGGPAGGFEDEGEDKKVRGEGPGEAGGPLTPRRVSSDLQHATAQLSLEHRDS
Method in brief: (§1)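 Binding signal is defined as a hexamer's read frequency for one factor over its frequency for the tag-only sample. To obtain reads, GST-fused human transcription factors were expressed in yeast, captured on glutathione beads, barcoded with DNA and pooled with that sample. Pools met 200 nmole of a 16-mer random double-stranded DNA library in Tris/NaCl/DTT/glycerol buffer for 30 min at room temperature before washing, 0.1% formaldehyde crosslinking, proximity ligation (BsaI/T4 ligase, 1 h, 37 °C), PCR and Illumina NextSeq500 sequencing.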

ETV3L = molecular target: T2, ETV3L (Homo sapiens, UniProt Q6ZN32 1-361)
T2 sequence: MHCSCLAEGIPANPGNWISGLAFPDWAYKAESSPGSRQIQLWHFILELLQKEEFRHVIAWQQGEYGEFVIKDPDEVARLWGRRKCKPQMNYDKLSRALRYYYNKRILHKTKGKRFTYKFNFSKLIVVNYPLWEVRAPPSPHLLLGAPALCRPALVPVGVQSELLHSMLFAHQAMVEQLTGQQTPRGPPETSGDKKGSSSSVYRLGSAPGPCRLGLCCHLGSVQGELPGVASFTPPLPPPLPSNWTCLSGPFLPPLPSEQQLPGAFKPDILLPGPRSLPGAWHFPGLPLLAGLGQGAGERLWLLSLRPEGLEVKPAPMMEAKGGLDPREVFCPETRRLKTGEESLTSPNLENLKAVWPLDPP
Method in brief: as §1

ETS2 = molecular target: T3, ETS2 (Homo sapiens, UniProt P15036 1-469)
T3 sequence: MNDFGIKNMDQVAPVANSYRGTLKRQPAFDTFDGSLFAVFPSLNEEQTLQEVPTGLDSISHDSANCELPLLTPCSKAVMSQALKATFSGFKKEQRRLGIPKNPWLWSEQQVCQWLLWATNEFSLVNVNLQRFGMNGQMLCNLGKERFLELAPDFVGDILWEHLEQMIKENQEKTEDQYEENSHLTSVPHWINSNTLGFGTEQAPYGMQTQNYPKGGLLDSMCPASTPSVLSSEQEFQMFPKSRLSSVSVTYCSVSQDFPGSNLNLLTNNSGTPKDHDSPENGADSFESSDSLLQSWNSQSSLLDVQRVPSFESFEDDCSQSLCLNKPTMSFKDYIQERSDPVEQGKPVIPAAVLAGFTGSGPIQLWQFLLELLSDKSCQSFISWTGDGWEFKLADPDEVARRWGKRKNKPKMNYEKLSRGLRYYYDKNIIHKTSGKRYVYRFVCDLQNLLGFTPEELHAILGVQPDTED
Method in brief: as §1

SPDEF = molecular target: T4, SPDEF (Homo sapiens, UniProt O95238 1-335)
T4 sequence: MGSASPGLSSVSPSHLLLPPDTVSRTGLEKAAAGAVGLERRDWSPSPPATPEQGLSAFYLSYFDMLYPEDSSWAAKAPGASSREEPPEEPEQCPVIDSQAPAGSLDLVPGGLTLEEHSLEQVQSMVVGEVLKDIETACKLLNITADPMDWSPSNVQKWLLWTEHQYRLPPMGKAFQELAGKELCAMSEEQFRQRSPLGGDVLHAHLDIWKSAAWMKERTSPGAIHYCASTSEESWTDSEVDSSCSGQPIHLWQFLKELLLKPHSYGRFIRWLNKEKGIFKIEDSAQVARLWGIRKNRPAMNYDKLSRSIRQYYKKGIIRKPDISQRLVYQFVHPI
Method in brief: as §1

ETV7 = molecular target: T5, ETV7 (Homo sapiens, UniProt Q9Y603 1-341)
T5 sequence: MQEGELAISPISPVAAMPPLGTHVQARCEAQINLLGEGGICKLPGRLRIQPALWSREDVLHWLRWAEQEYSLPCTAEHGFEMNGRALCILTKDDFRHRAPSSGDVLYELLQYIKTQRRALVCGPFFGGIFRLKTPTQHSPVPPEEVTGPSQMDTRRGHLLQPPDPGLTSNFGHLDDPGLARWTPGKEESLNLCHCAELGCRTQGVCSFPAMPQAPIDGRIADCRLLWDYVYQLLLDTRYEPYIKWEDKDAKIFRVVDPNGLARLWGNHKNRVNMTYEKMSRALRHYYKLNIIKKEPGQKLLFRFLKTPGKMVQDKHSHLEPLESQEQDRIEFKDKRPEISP
Method in brief: as §1

ELF5 = molecular target: T6, ELF5 (Homo sapiens, UniProt Q9UKW6-2 1-255)
T6 sequence: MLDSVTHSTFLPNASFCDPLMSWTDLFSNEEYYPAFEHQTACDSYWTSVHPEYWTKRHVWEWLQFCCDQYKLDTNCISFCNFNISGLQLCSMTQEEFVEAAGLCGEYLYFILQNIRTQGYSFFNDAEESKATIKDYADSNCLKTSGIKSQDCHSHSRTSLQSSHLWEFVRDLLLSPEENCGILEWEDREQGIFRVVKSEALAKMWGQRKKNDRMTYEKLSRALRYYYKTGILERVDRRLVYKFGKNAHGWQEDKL
Method in brief: as §1

ETV3 = molecular target: T7, ETV3 (Homo sapiens, UniProt P41162-2 1-143)
T7 sequence: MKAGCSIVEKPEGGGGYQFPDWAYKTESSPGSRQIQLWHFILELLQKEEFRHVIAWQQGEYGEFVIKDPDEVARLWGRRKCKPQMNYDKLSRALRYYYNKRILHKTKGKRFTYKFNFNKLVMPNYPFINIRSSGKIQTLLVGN
Method in brief: as §1

ETV6 = ETV6 (Homo sapiens, UniProt P41212 1-452)
Method in brief: as §1

Chain of ETV6 (P41212 whole entry): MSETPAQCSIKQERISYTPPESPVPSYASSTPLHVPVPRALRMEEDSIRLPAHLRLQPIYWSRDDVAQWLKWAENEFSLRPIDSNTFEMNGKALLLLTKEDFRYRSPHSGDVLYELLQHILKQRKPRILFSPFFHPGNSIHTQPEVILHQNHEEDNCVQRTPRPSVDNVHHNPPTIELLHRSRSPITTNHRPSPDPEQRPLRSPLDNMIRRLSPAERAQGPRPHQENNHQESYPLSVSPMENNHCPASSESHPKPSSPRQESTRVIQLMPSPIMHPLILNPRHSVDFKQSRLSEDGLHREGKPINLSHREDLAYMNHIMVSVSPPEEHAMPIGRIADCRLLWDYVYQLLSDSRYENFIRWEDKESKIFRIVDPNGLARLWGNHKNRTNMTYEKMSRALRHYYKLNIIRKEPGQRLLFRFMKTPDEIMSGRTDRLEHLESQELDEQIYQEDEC

Sequence | binding signal (ERF) | binding signal (ETV3L) | binding signal (ETS2) | binding signal (SPDEF) | binding signal (ETV7) | binding signal (ELF5) | binding signal (ETV3) | binding signal (ETV6)
CTCCTG | 1.49 fold enrichment (6-mer frequency, TF over GST control) | 1.72 fold enrichment (6-mer frequency, TF over GST control) | 1.86 fold enrichment (6-mer frequency, TF over GST control) | 1.6 fold enrichment (6-mer frequency, TF over GST control) | 1.64 fold enrichment (6-mer frequency, TF over GST control) | 1.6 fold enrichment (6-mer frequency, TF over GST control) | 1.43 fold enrichment (6-mer frequency, TF over GST control) | 1.59 fold enrichment (6-mer frequency, TF over GST control)
ACTAAG | 1.04 fold enrichment (6-mer frequency, TF over GST control) | 1.12 fold enrichment (6-mer frequency, TF over GST control) | 1.11 fold enrichment (6-mer frequency, TF over GST control) | 1.16 fold enrichment (6-mer frequency, TF over GST control) | 1.14 fold enrichment (6-mer frequency, TF over GST control) | 1.12 fold enrichment (6-mer frequency, TF over GST control) | 1.09 fold enrichment (6-mer frequency, TF over GST control) | 1.2 fold enrichment (6-mer frequency, TF over GST control)
CGACCT | 1.47 fold enrichment (6-mer frequency, TF over GST control) | 1.75 fold enrichment (6-mer frequency, TF over GST control) | 1.41 fold enrichment (6-mer frequency, TF over GST control) | 1.44 fold enrichment (6-mer frequency, TF over GST control) | 1.54 fold enrichment (6-mer frequency, TF over GST control) | 1.58 fold enrichment (6-mer frequency, TF over GST control) | 1.53 fold enrichment (6-mer frequency, TF over GST control) | 1.5 fold enrichment (6-mer frequency, TF over GST control)
GCCTCC | 1.39 fold enrichment (6-mer frequency, TF over GST control) | 1.27 fold enrichment (6-mer frequency, TF over GST control) | 1.27 fold enrichment (6-mer frequency, TF over GST control) | 1.3 fold enrichment (6-mer frequency, TF over GST control) | 1.29 fold enrichment (6-mer frequency, TF over GST control) | 1.29 fold enrichment (6-mer frequency, TF over GST control) | 1.24 fold enrichment (6-mer frequency, TF over GST control) | 1.16 fold enrichment (6-mer frequency, TF over GST control)
TGATTC | 1.07 fold enrichment (6-mer frequency, TF over GST control) | 1.09 fold enrichment (6-mer frequency, TF over GST control) | 1.06 fold enrichment (6-mer frequency, TF over GST control) | 1.04 fold enrichment (6-mer frequency, TF over GST control) | 1.13 fold enrichment (6-mer frequency, TF over GST control) | 1.03 fold enrichment (6-mer frequency, TF over GST control) | 1.15 fold enrichment (6-mer frequency, TF over GST control) | 1.06 fold enrichment (6-mer frequency, TF over GST control)
TCAATT | 1.13 fold enrichment (6-mer frequency, TF over GST control) | 1.29 fold enrichment (6-mer frequency, TF over GST control) | 1.17 fold enrichment (6-mer frequency, TF over GST control) | 1.15 fold enrichment (6-mer frequency, TF over GST control) | 1.12 fold enrichment (6-mer frequency, TF over GST control) | 1.13 fold enrichment (6-mer frequency, TF over GST control) | 1.21 fold enrichment (6-mer frequency, TF over GST control) | 1.14 fold enrichment (6-mer frequency, TF over GST control)
CGCGTC | 1.37 fold enrichment (6-mer frequency, TF over GST control) | 1.26 fold enrichment (6-mer frequency, TF over GST control) | 1.24 fold enrichment (6-mer frequency, TF over GST control) | 1.31 fold enrichment (6-mer frequency, TF over GST control) | 1.25 fold enrichment (6-mer frequency, TF over GST control) | 1.34 fold enrichment (6-mer frequency, TF over GST control) | 1.23 fold enrichment (6-mer frequency, TF over GST control) | 1.29 fold enrichment (6-mer frequency, TF over GST control)
AAAAGA | 1.24 fold enrichment (6-mer frequency, TF over GST control) | 1.1 fold enrichment (6-mer frequency, TF over GST control) | 1.22 fold enrichment (6-mer frequency, TF over GST control) | 1.1 fold enrichment (6-mer frequency, TF over GST control) | 1.1 fold enrichment (6-mer frequency, TF over GST control) | 1.13 fold enrichment (6-mer frequency, TF over GST control) | 1.07 fold enrichment (6-mer frequency, TF over GST control) | 1.21 fold enrichment (6-mer frequency, TF over GST control)
CCGCAC | 1.46 fold enrichment (6-mer frequency, TF over GST control) | 1.55 fold enrichment (6-mer frequency, TF over GST control) | 1.47 fold enrichment (6-mer frequency, TF over GST control) | 1.46 fold enrichment (6-mer frequency, TF over GST control) | 1.4 fold enrichment (6-mer frequency, TF over GST control) | 1.59 fold enrichment (6-mer frequency, TF over GST control) | 1.61 fold enrichment (6-mer frequency, TF over GST control) | 1.56 fold enrichment (6-mer frequency, TF over GST control)
AGTGGC | 1.27 fold enrichment (6-mer frequency, TF over GST control) | 1.15 fold enrichment (6-mer frequency, TF over GST control) | 1.22 fold enrichment (6-mer frequency, TF over GST control) | 1.1 fold enrichment (6-mer frequency, TF over GST control) | 1.11 fold enrichment (6-mer frequency, TF over GST control) | 1.22 fold enrichment (6-mer frequency, TF over GST control) | 1.27 fold enrichment (6-mer frequency, TF over GST control) | 1.27 fold enrichment (6-mer frequency, TF over GST control)
GTACTA | 1.21 fold enrichment (6-mer frequency, TF over GST control) | 1.05 fold enrichment (6-mer frequency, TF over GST control) | 1.13 fold enrichment (6-mer frequency, TF over GST control) | 1.1 fold enrichment (6-mer frequency, TF over GST control) | 1.09 fold enrichment (6-mer frequency, TF over GST control) | 1.13 fold enrichment (6-mer frequency, TF over GST control) | 1.09 fold enrichment (6-mer frequency, TF over GST control) | 1.15 fold enrichment (6-mer frequency, TF over GST control)
ACGGCC | 1.02 fold enrichment (6-mer frequency, TF over GST control) | 1.13 fold enrichment (6-mer frequency, TF over GST control) | 1.1 fold enrichment (6-mer frequency, TF over GST control) | 1.17 fold enrichment (6-mer frequency, TF over GST control) | 1.13 fold enrichment (6-mer frequency, TF over GST control) | 1.02 fold enrichment (6-mer frequency, TF over GST control) | 1.13 fold enrichment (6-mer frequency, TF over GST control) | 1.08 fold enrichment (6-mer frequency, TF over GST control)
ATTGCT | 1.15 fold enrichment (6-mer frequency, TF over GST control) | 1.25 fold enrichment (6-mer frequency, TF over GST control) | 1.23 fold enrichment (6-mer frequency, TF over GST control) | 1.17 fold enrichment (6-mer frequency, TF over GST control) | 1.43 fold enrichment (6-mer frequency, TF over GST control) | 1.18 fold enrichment (6-mer frequency, TF over GST control) | 1.11 fold enrichment (6-mer frequency, TF over GST control) | 1.15 fold enrichment (6-mer frequency, TF over GST control)
GGTACT | 1.38 fold enrichment (6-mer frequency, TF over GST control) | 1.3 fold enrichment (6-mer frequency, TF over GST control) | 1.31 fold enrichment (6-mer frequency, TF over GST control) | 1.31 fold enrichment (6-mer frequency, TF over GST control) | 1.2 fold enrichment (6-mer frequency, TF over GST control) | 1.28 fold enrichment (6-mer frequency, TF over GST control) | 1.24 fold enrichment (6-mer frequency, TF over GST control) | 1.16 fold enrichment (6-mer frequency, TF over GST control)
CTCATA | 1.35 fold enrichment (6-mer frequency, TF over GST control) | 1.3 fold enrichment (6-mer frequency, TF over GST control) | 1.35 fold enrichment (6-mer frequency, TF over GST control) | 1.33 fold enrichment (6-mer frequency, TF over GST control) | 1.32 fold enrichment (6-mer frequency, TF over GST control) | 1.39 fold enrichment (6-mer frequency, TF over GST control) | 1.26 fold enrichment (6-mer frequency, TF over GST control) | 1.27 fold enrichment (6-mer frequency, TF over GST control)
